# High-throughput results from PubChem.
# HT1080 IDH1KD tx = HT-1080 IDH1 knockdown cell toxicity (counter line) | Potency, µM (top dose mostly 46.1 µM), usual class: cytotoxic | AID 686971 | HT-1080 IDH1 knockdown viability, ATP luminescence, 48 h | 360,000 compounds, 2% hits
#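 Viability of IDH1-knockdown HT-1080 fibrosarcoma cells was assessed by CellTiter-Glo after 48 h at 37 °C with titrated compound; concentration-effect curves were classified by fit quality and response size.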
# KB-V1 cytotox = KB-V1 MDR subline cytotoxicity | KB-V1 MDR cells viability, CellTiter-Glo, 72 h | Potency, µM (doses to about 46.1 µM), actives largely listed as cytotoxic | 400,000 compounds, 3.4% hits | AID 1347076; note: nearly all actives have a fitted effect of over 60% in size
#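 Following 72 h at 37 degrees C with compound, KB-V1 cell viability was read by CellTiter-Glo luminescence, medium being phenol-red-free DMEM plus 10% FBS; concentration-response parameters came from normalized, curve-fitted qHTS data.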
# MCF10A rerep = induces DNA re-replication in MCF 10a normal breast cells. MCF 10A DNA re-replication, Hoechst nuclear intensity, 48 h. Potency, µM (top dose mostly 46.1 µM), most hits filed as activators. 350,000 compounds, 2.9% hits. AID 624296; note: nearly all actives have a fitted effect of over 50% in size
# SW480 rerep = inducers of DNA re-replication in SW480 colon cancer cells. SW480 DNA re-replication, Hoechst DNA content imaging, 48 h. Potency, µM (top dose mostly 46.1 µM), usual class: activators. 340,000 compounds, 1.8% hits. AID 624297; note: nearly all actives have a fitted effect of over 55% in size
#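 Image-based read-out: total Hoechst fluorescence of nuclei (405 nm excitation, 500-530 nm emission), with hits raising the fraction of high-intensity nuclei. SW480 colon cells incubated 48 hr with compounds at 37 C.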
# KB-3-1 cytotox = KB-3-1 parental cell cytotoxicity; KB-3-1 viability, CellTiter-Glo ATP luminescence, 72 h; Potency, µM (doses to about 46.1 µM), actives largely listed as cytotoxic; AID 1347075; 400,000 compounds, 1.4% hits; note: nearly all actives have a fitted effect of over 60% in size
#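 Parental KB-3-1 adenocarcinoma cells in phenol-red-free DMEM with 10% FBS were pin-treated with compounds at several concentrations, incubated 72 h at 37 °C, and viability read by CellTiter-Glo luminescence; concentration-effect curves were fitted after normalization.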
# HT1080-NT tox = kills 2HG-producing HT-1080-NT fibrosarcoma cells; Potency, µM (top dose mostly 46.1 µM), usual class: cytotoxic; HT-1080-NT fibrosarcoma viability, CellTiter-Glo ATP luminescence, 48 h; AID 686970; 360,000 compounds, 1.6% hits;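 note: NT is the 2HG producing partner of a matched IDH1 knockdown line; nearly all actives have a fitted effect of over 55% in size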
#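 Viability of the 2HG-overproducing fibrosarcoma line after 48 hours of compound exposure at 37 degrees C was determined by luminescence with CellTiter-Glo, and concentration-effect curves were then fitted and categorized.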
# A number is an active result; - = inactive; ? = inconclusive; . = not tested or not shown. Rows were chosen to be rich in hits. Some 7.9% of all compounds tested hit in one or more screens of this group. Calls come from the whole dose curve; as a rule, active = well fitted curve in the direction sought with a large enough effect; inconclusive = small, poorly fitted or top-dose-only effect, or another doubt; inactive = no such curve, though single readings can be large; an effect the other way counts as inactive or inconclusive.
SMILES,HT1080 IDH1KD tx,KB-V1 cytotox,MCF10A rerep,SW480 rerep,KB-3-1 cytotox,HT1080-NT tox
COc1ccc(CN(C)C(=O)c2cc(S(=O)(=O)NCc3ccccc3)ccc2C)c(OC)c1,-,-,-,-,-,-
CS/C(N)=N/N=C/c1cc(Br)cc(Br)c1O,-,?,?,?,-,-
COc1ccc(F)cc1-c1cc(NC=O)c2ncc(-c3cc(OC)c(OC)c(OC)c3)n2c1,?,6.51µM,.,.,?,?
O=S(=O)(c1ccccc1)N(CC(O)COc1ccccc1)c1ccccc1 (stereo not given),-,?,-,-,-,-
CC1(C)C2CCC1(C)C(SC(=N)N)C2 (stereo not given),-,18µM,-,?,-,-
C[N+](C)(C)c1ccc(/C=C/c2ccnc3ccccc23)cc1,.,?,.,.,18.4µM,.
O=S1(=O)N=C(OCc2ccccc2)c2ccccc21,.,-,.,.,-,.
Cc1cc(C(=O)N2CCN(Cc3ccc4c(c3)OCO4)CC2)cs1,-,15µM,?,-,-,-
CCCCOCCCNC(=O)C[C@@H]1C[C@@]2(C(=O)OCC)CCCC=C2N(Cc2cccc3ccccc23)C1=O,?,18µM,.,.,?,?
O=C(NCc1cccnc1)C1c2ccccc2C(=O)N1C1CCCCCC1 (stereo not given),-,18.4µM,-,-,-,-
CCN(c1ccccc1)S(=O)(=O)c1cccc(C(=O)NCC2(N(C)C)CCCCC2)c1,-,-,-,-,-,-
O=C1N=C(N2CCN(c3cccc4ccccc34)CC2)S/C1=C/c1cccs1,-,-,-,-,-,-
O=C(O)c1ccccc1SC1=NS(=O)(=O)c2ccccc21,.,?,.,.,-,.
COC(=O)C1=C(C)N(C)C(C)=C(C(=O)OC)C1c1ccccc1C,-,-,-,-,-,-
COC(=O)C1Cc2c([nH]c3ccccc23)C2(CCN(Cc3ccccc3)CC2)N1 (stereo not given),18µM,?,-,-,-,18µM
COCCCNCCCOc1ccc(C(C)(C)c2ccccc2)cc1,-,?,-,?,-,-
CN(Cc1ccc(Br)s1)C(=O)CNC(=O)c1ccc2c(c1)OCO2,-,20.6µM,-,-,-,-
Cc1nc(NC(=O)/C=C/c2ccccc2)sc1C(=O)Nc1ccccc1Cl,-,-,-,-,-,-
N=c1c(C(=O)NCc2ccc(F)cc2)cc2c(=O)n3ccccc3nc2n1CCCN1CCOCC1,-,-,2.8µM,?,-,-
Cc1cccc(N2CCN(C(=O)CCn3c(=S)[nH]c4cc5c(cc4c3=O)OCO5)CC2C)c1 (stereo not given),-,10µM,?,-,-,-
CCCS(=O)(=O)N1CC(=O)N(c2cccc(Cl)c2C)C(C)(C(=O)NC2CCCC2)C1 (stereo not given),.,-,.,.,-,.
CC(C)NC(=O)c1cccc(C(F)(F)F)c1,-,-,-,-,-,-
Cc1cc(C)cc(N(C(=O)c2nsc(Cl)c2Cl)C(C(=O)NC2CCCC2)c2ccc(O)cc2)c1 (stereo not given),?,18.4µM,?,?,-,-
